Source: PubChem BioAssay
BaF3 tox = parental Ba/F3 viability inhibition as JAK2V617F counter-screen. hit rate 1.1% among 220,000. CellTiter-Glo ATP luminescence. inhibition, % at 5.6 µM;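 active = inhibition above a per-campaign cutoff, the mean inhibition of all tested compounds plus 3 SD, cut at about 27% in these data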;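 also: 0% = DMSO wells and 100% = JAK Inhibitor I control wells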
Ba/F3 V617F tox = reduce viability of Ba/F3 cells dependent on JAK2V617F; Ba/F3 EpoR-JAK2V617F viability, ATP luminescence; inhibition, % at 5.6 µM; hit rate 1.1% among 220,000; AID 1446;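 active = inhibition above the campaign mean plus 3 SD over all tested compounds, cut at about 24% in these data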;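 also: cytokine-independent growth of Ba/F3 cells driven by EpoR plus mutant JAK2; 0% = DMSO-treated cells and 100% = JAK inhibitor I control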
KLF5 inhibitor = suppresses KLF5 promoter-driven expression; hit rate 0.23% among 290,000; inhibition, % at 5 µM; DLD-1 KLF5 promoter-luciferase reporter, luminescence;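 active = inhibition above a per-plate limit of that plate's mean compound inhibition plus 3 SD, cut at about 60% in these data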;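 also: 0% = DMSO wells and 100% = LY294002 at 200 µM; higher means less KLF5 promoter-driven luciferase light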
IEC-6 tox = kills IEC-6 intestinal cells in KLF5 counter-screen; IEC-6 cytotoxicity, luminescence viability; AID 1825; inhibition, % at 5 µM; hit rate 0.78% among 290,000; in the data active = inhibition above about 22%;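 also: 0% = plate median of test compound wells and 100% = cytotoxic reference compound wells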
aSyn UTR inh = MLPCN primary screen, SNCA 5' untranslated region | alpha-synuclein 5'UTR reporter, inhibitor activity | AID 1813 | inhibition, % (tested at 7.5 µM) | hit rate 0.82% among 300,000; in the data active = inhibition above about 60%;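 also: H4 neuroglioblastoma cells stably carrying SNCA 5'UTR luciferase fusion; 0% = DMSO wells and 100% = positive control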
APP transl inh = APP translation inhibition. SH-SY5Y APP 5'UTR-luciferase reporter, luminescence. hit rate 0.82% among 190,000. inhibition, % at 2 µM;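 active = inhibition above a set limit, derived from the sample mean plus 3 SD, cut at about 45% in these data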
Active calls of the source: *; / = no result shown. Only some compounds are listed: those with a hit (about 2.2% of all), similar ones and a draw of the others.

SMILES	BaF3 tox	Ba/F3 V617F tox	KLF5 inhibitor	IEC-6 tox	aSyn UTR inh	APP transl inh
Cc1ccc(-c2nc(Nc3ccc(O)cc3)c3ccccc3n2)cc1	/	/	-30	5	-29	/
COc1ccc(NC(=O)Nc2nnc(N3CCC(C)CC3)s2)cc1OC	8	-2	-5	-4	-17	27
Cc1ccc(N/C(N)=N/c2nc(C)cc(C)n2)cc1	4	-1	13	6	-4	4
O=C1NC(c2ccco2)Nc2sc3c(c21)CCN(Cc1ccccc1)C3 (stereo unspecified)	6	-4	-9	-4	/	13
Cc1cccc(Nc2nc(N3CCCCC3)nc(N3CCCCC3)n2)c1	0	3	-7	0	28	8
[2H]c1c([2H])c([2H])c(-c2nc(N3CCCCCC3)sc2C(=O)c2ccccc2)c([2H])c1[2H]	95*	4	-20	-4	-11	-4
COc1cccc(-c2cn3nc4c(nc3n2)CCCC4)c1	1	-6	-1	8	104*	-170
COc1ccc(C(=O)Nc2cnn(Cc3ccc(Cl)cc3)c2)cc1OC	36*	35*	38	2	43	-2
COc1cc2c(cc1OC)C(c1cccs1)N(C(=O)C(C)C)CC2 (stereo unspecified)	6	-2	-1	-1	-15	-15
O=C(CSc1ncnc2nc[nH]c12)Nc1nnc(SCc2ccc(Cl)c(Cl)c2)s1	28*	5	7	5	-13	-21
CCOC(=O)c1sc(NC(=O)c2cccc(S(=O)(=O)N3c4ccccc4CC3C)c2)cc1C (stereo unspecified)	0	-7	-45	0	80*	-4
O=[N+]([O-])c1cc(/C=N/n2cnnc2)ccc1N1CCCC1	5	-2	2	1	65*	0
COc1ccc(CNC(=O)C/C(C)=N/NC(=O)COc2ccc(Br)cc2)cc1	5	6	-47	-3	7	-6
Oc1c(N=NC(=S)Nc2ccccc2F)c2ccccc2n1Cc1ccccc1Cl	5	3	-11	-1	87*	17
O=[N+]([O-])c1ccc(C[n+]2cccc3ccc4cccnc4c32)cc1	76*	60*	28	-2	-30	-26
FC(F)(F)C(F)(F)c1nnc2ccc(-n3ccnc3)nn12	5	2	-22	0	35	20
COc1ccc(C(=O)Nc2ccc(Cn3ccnc3)cc2)cc1OC	/	/	-16	7	-54	/
COc1ccc(S(=O)(=O)N(CCCN2CCCC2=O)Cc2cc3cc(C)c(C)cc3[nH]c2=O)cc1	2	-1	10	-1	5	-8
COc1ccc(OC)c(S(=O)(=O)Nc2cc(OC)c(Cl)cc2OC)c1	3	-1	-18	-9	-6	7
OCCCN=c1cc(-c2ccccc2)oc2ccc(Cl)cc12	7	-1	-104	-1	-440	-35
CCN(CC(=O)NCc1ccc(F)cc1)C(=O)/C=C/c1ccc(OC)cc1	/	/	-26	3	0	/
C[N+]1(CC(=O)OC2CCCCCCCCCCC2)CCCC1	72*	73*	-8	9	19	-3
Cc1ccccc1CNc1nc(N)n(-c2ccccc2)n1	96*	-2	-33	6	-2	0
Nc1nonc1C(=O)NCCNCc1cc(Br)ccc1OCc1ccccc1F	51*	24*	-22	12	-18	-4
Cn1c(SCCOc2ccccc2Cl)nnc1-c1cccs1	37*	35*	-49	0	-37	-38
SMILES	BaF3 tox	Ba/F3 V617F tox	KLF5 inhibitor	IEC-6 tox	aSyn UTR inh	APP transl inh
COc1ccc(-c2ncncc2-c2csc(C)n2)c(O)c1OC	3	-2	-19	-2	-4	0
COc1ccc(N2CCc3c(C)nc4c(OC)cccc4c32)cc1	78*	87*	57	70*	89*	86*
FC(F)(F)c1ccc2c(c1)n(Cc1ccccc1)c1[n+]2CCCCC1	35*	22	-9	-3	15	-5
Cc1ccc(-c2csc(NC(=O)CN3CC(C)OC(C)C3)n2)cc1 (stereo unspecified)	/	/	-17	1	-8	/
O=C(Cc1ccc([N+](=O)[O-])cc1)N/N=C/c1ccc([N+](=O)[O-])o1	3	-2	-26	-13	89*	2
COc1ccc2[nH]cc(S(=O)(=O)c3ccc(C(C)C)cc3)c(=O)c2c1	9	-1	-2	-2	-2	-23
CN(C)CCCNc1cc(C(C)(C)C)nc2c(-c3ccc(Cl)cc3)cnn12	3	3	-24	-3	108*	/
O=C(NCCc1ccccc1)c1ccc2nccnc2c1	4	0	-23	4	63*	-75
CCOc1ccc(NC(=O)CSc2nc3ccccc3nc2N2CCOCC2)cc1	/	/	17	4	36	/
COc1cc(NS(=O)(=O)c2ccc(C)cc2C)cc(OC)c1OC	32*	15	-16	2	7	7
